{"source": "PubChem BioAssay (Tox21)", "note": "Calls of active or inactive are those of the source. Calls follow the shape of the dose curve; as a rule, active = well fitted curve in the direction sought with a large enough effect in the repeat runs; inconclusive = weak or mixed curves; inactive = flat fitted curve, though single readings scatter."}
{"assay": "qHTS assay to test for compound auto fluorescence at 535 nm (green) in HEK293 cells (AID 720680)", "settings": "green autofluorescence 485/535 nm; series mostly up to 91.3 µM", "source_text": "U.S. Tox21 Program National Center for Advancing Translational Sciences [NCATS] NIH Chemical Genomics Center [NCGC] U.S. Environmental Protection Agency [EPA] National Institutes of Environmental Health Sciences [NIEHS] National Toxicology Program [NTP] U.S. Food and Drug Administration [FDA] Tox21 Assay Overview: Compound auto fluorescence often interferes with screening of the compound library against various biological targets and signaling pathways. Some of these compounds may have fluorophoric properties. Such properties may interfere with the assay outputs resulting in false positives and/or negatives. To decrease such complications and ensure the compound activities are relevant in terms of biological response, the Tox21 10K compound library was screened for auto fluorescence. From the fluorophores used as reporter signals in our screening assays, the auto fluorescence equivalencies of compounds against three fluorophores have been evaluated: Triamterene, Fluorescein and Rose Bengal sodium for blue, green and red fluorescence, respectively. The fluorescence intensities were measured using Excitation/Emission wavelengths at 405/460nm, 485/535nm and 540/590nm for blue, green and red labels, respectively. This assay includes the green fluorescence data.\nTox21 Assay Protocol Summary: 2,000 HEK293 cells in 5 uL of culture medium containing 10% dialyzed FBS per well were dispensed into black wall/clear bottom 1536-well plates using a Multidrop Combi Dispenser (Thermo Scientific). The assay plates were incubated for 4-5 hr at 37C to allow cell attachment to the well bottom, followed by the transfer of 23 nL compound or DMSO vehicle by a pintool work station (Kalypsys, San Diego, CA). After the assay plates were incubated overnight at 37C and 5% CO2, fluorescence intensities in the assay plates were measured by an Envision (PerkinElmer, Shelton, CT) plate reader using three labels for measuring blue, green and red fluorescence at […] 460, 535 and 590nm respectively."}
{"smiles": "CSc1nc(NC(C)C)nc(NC(C)C)n1", "outcome": "inactive"}
{"smiles": "CN(C)c1nc(=O)n(C2CCCCC2)c(=O)n1C", "outcome": "inactive"}
{"smiles": "O=[N+]([O-])c1ccc(Nc2ccccc2)cc1", "outcome": "inactive"}
{"smiles": "CCCCOCCOC(C)=O", "outcome": "inactive"}
{"smiles": "CNC(=O)Oc1cccc2c1OC(C)(C)C2", "outcome": "inactive"}
{"smiles": "ClC(Cl)(Cl)Br", "outcome": "inactive"}
{"smiles": "S=c1[nH]c2ccccc2[nH]1", "outcome": "inactive"}
{"smiles": "Clc1ccccc1-c1nnc(-c2ccccc2Cl)nn1", "outcome": "inactive"}
{"smiles": "Brc1ccc(Br)cc1", "outcome": "inactive"}
{"smiles": "Nc1ccc2ccccc2c1", "outcome": "inactive"}
{"smiles": "N#Cc1c(Cl)c(Cl)c(Cl)c(C#N)c1Cl", "outcome": "inactive"}
{"smiles": "ClC(Cl)=C(Cl)C(Cl)=C(Cl)Cl", "outcome": "inactive"}
{"smiles": "Cl", "outcome": "inactive"}
{"smiles": "CC(C)CON=O", "outcome": "inactive"}
{"smiles": "COP(=O)(NC(C)=O)SC", "note": "(stereo not given)", "outcome": "inactive"}
{"smiles": "Oc1ccc(Cl)cc1Cc1ccccc1", "outcome": "inactive"}
{"smiles": "CC(C)(C#N)N=NC(C)(C)C#N", "outcome": "inactive"}
{"smiles": "ClCc1ccccn1", "outcome": "inactive"}
{"smiles": "C=CC(Cl)CCl", "note": "(stereo not given)", "outcome": "inactive"}
{"smiles": "C[C@]12CCC(=O)C=C1CC[C@@H]1[C@@H]2CC[C@@]2(C)[C@H]1CC[C@]2(C)O", "outcome": "inactive"}
{"smiles": "CCC/C=N/O", "outcome": "inactive"}
{"smiles": "COc1ccc(C=O)cc1OC", "outcome": "inactive"}
{"smiles": "Cc1ccc(N=CN(C)C=Nc2ccc(C)cc2C)c(C)c1", "outcome": "inactive"}
{"smiles": "CC1CC(=O)O1", "note": "(stereo not given)", "outcome": "inactive"}
{"smiles": "[CH3][Sn]([Cl])([Cl])[Cl]", "outcome": "inactive"}
{"smiles": "COc1ccc(O)c(C(C)(C)C)c1", "outcome": "inactive"}
{"smiles": "CN(C)c1ccccc1", "outcome": "inactive"}
{"smiles": "CCOS(=O)(=O)OCC", "outcome": "inactive"}
{"smiles": "CN(C)P(=O)(N(C)C)N(C)C", "outcome": "inactive"}
{"smiles": "CC(C)Nc1nc(Cl)nc(NC(C)C)n1", "outcome": "inactive"}
{"smiles": "O=C(O)c1nn(Cc2ccc(Cl)cc2Cl)c2ccccc12", "outcome": "inactive"}
{"smiles": "CC(C)=CC1C(C(=O)OCN2C(=O)C3=C(CCCC3)C2=O)C1(C)C", "note": "(stereo not given)", "outcome": "inactive"}
{"smiles": "CCN(CC)C(=O)C(C)Oc1cccc2ccccc12", "note": "(stereo not given)", "outcome": "inactive"}
{"smiles": "COP(=S)(OC)Oc1ccc(S(=O)(=O)N(C)C)cc1", "outcome": "inactive"}
{"smiles": "CNC(=S)S", "outcome": "inactive"}
{"smiles": "CC(C)Nc1ccc(Nc2ccccc2)cc1", "outcome": "inactive"}
{"smiles": "C=CC(=O)OCC(CC)(COC(=O)C=C)COC(=O)C=C", "outcome": "inactive"}
{"smiles": "CC(C)(O)C#N", "outcome": "inactive"}
{"smiles": "COC(=O)Nc1nc2ccccc2[nH]1", "outcome": "inactive"}
{"smiles": "ClC(Cl)(Cl)c1ccccc1", "outcome": "inactive"}
